Over roughly 81,000 sequences, “one-hybrid fitness for binding parS DNA” has its median near -0.17; the highest 2% begin near 0.51. What follows is part of a selection rich in the highest values, with near analogues and random picks from the rest.
B1: Caulobacter ParB omega fusion; a variant is named by its letters at X, in order, B8GW30 (parent)
chain: MESVVVGEPGMSEGRRGLGRGLSALLGEVDAAPAQAPGEQLGGSREAPIEILQRNPDQPRRTFREEDLEDLSNSIREKGVLQPILVRPSPDTAGEYQIVAGERAWRAAQRAGLKTVPIMVRELDDLAVLEIGIIENVQRADLNVLEEALSYKVLMEKFERTQENIAQTIGKSXSHVANXMRLLXLPDEVQSYLVSGELTAXHARAIAAAADPVALAKQIIEGGLSVRETEALARKAPNLSAGKSKGGRPPRVKDTDTQALESDLSSVLGLDVSIDHRGSTGTLTITYATLEQLDDLCNRLTRGI

Variants of: B1
Test: one-hybrid fitness for binding parS DNA (scaled: cognate 1, non-cognate 0); higher = stronger binding
Settings: with parS DNA site
How it was run: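 Fitness here means the log change in variant-to-wild-type read ratio between plasmids sequenced before and after selection. That scale was set so cognate equals 1 and non-cognate equals 0. The selection was a bacterial one-hybrid screen of Caulobacter ParB libraries, four specificity codons randomised, in E. coli USO carrying a HIS3 reporter with the site 19 bp from the promoter, grown 48 hours at 37°C on M9-minus-histidine with 0.1 mM IPTG and 5 mM 3-AT.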

Variant	one-hybrid fitness for binding parS DNA
PLWY	≤ 0.2
QQVF	≤ 0.2
HPKR	≤ 0.2
DNQS	≤ 0.2
YLEP	≤ 0.2
MTEN	≤ 0.2
RLGC	0.97
RLGM	0.352
RLGK	≤ 0.2
RAGF	0.247
RAGY	0.473
RHGK	≤ 0.2
RRGQ	≤ 0.2
RRGC	0.593
RHGY	0.429
RAGC	0.968
RRGR	≤ 0.2
RHGC	0.896
DSNT	≤ 0.2
KDLS	≤ 0.2
GQVC	≤ 0.2
YDLG	≤ 0.2
KTAM	≤ 0.2
RFGC	0.882

Variant	one-hybrid fitness for binding parS DNA
NFGC	≤ 0.2
RFGR	≤ 0.2
RIGC	0.955
RIGM	0.268
RIGF	0.234
NLSL	≤ 0.2
LPEL	≤ 0.2
PHQK	≤ 0.2
LEDW	≤ 0.2
EWQP	≤ 0.2
ATNC	≤ 0.2
RHHT	0.869
RIHH	≤ 0.2
RCHT	0.906
REHT	≤ 0.2
RMHP	≤ 0.2
RHHH	≤ 0.2
RIHT	0.936
RMHT	0.946
RPHT	≤ 0.2
RHHP	≤ 0.2
RIHP	≤ 0.2
RMHH	0.274
RGFW	≤ 0.2

Variant	one-hybrid fitness for binding parS DNA
HQMY	≤ 0.2
VSHP	≤ 0.2
WWRR	≤ 0.2
RVEY	0.353
LLVS	≤ 0.2
PHSW	≤ 0.2
HGMV	≤ 0.2
SLSC	≤ 0.2
PKWC	≤ 0.2
SQSD	≤ 0.2
HHCS	≤ 0.2
CACK	≤ 0.2
TVNL	≤ 0.2
YQLS	≤ 0.2
RSHN	0.412
RSHD	≤ 0.2
RTHT	0.908
RTHK	≤ 0.2
RTHM	0.317
RSHT	0.876
PPLK	≤ 0.2
HGKG	≤ 0.2
TTRW	≤ 0.2
YNRL	≤ 0.2

Variant	one-hybrid fitness for binding parS DNA
YMLS	≤ 0.2
RSKQ	≤ 0.2
RDKG	0.274
RSKG	0.944
RCKG	0.89
RSKR	≤ 0.2
RPKG	≤ 0.2
NLKV	≤ 0.2
YAAA	≤ 0.2
TCWR	≤ 0.2
WDTT	≤ 0.2
VAYM	≤ 0.2
AACS	≤ 0.2
GVIV	≤ 0.2
RGAH	≤ 0.2
RGAD	≤ 0.2
RGFD	≤ 0.2
RGAS	0.734
RGFH	≤ 0.2
RGFS	0.584
QGMN	≤ 0.2
VPQV	≤ 0.2
SYEL	≤ 0.2
RWSP	≤ 0.2

Variant	one-hybrid fitness for binding parS DNA
RWWN	≤ 0.2
RWSH	≤ 0.2
RWWS	0.644
RWWF	≤ 0.2
RWYH	≤ 0.2
RWID	≤ 0.2
RWIS	0.609
RWSS	0.912
RWYN	0.223
RWYS	0.803
RWPS	0.444
STYW	≤ 0.2
GPTL	≤ 0.2
TSHS	≤ 0.2
QPMV	≤ 0.2
PMGR	≤ 0.2
YPVG	≤ 0.2
LLPR	≤ 0.2
RWGP	≤ 0.2
RWNH	≤ 0.2
RWHN	0.301
RWLN	0.313
RWHS	0.894
RWGH	≤ 0.2

Variant	one-hybrid fitness for binding parS DNA
RWLS	0.8
RWLH	≤ 0.2
RWHD	≤ 0.2
RWND	≤ 0.2
RWGS	0.68
RWNS	0.926
PKTI	≤ 0.2
VLLV	≤ 0.2
HQHT	≤ 0.2
AWSC	≤ 0.2
PQNR	≤ 0.2
MNVS	≤ 0.2
TRQG	≤ 0.2
HPNK	≤ 0.2
VARE	≤ 0.2
RWRP	≤ 0.2
RWCP	≤ 0.2
RWDN	≤ 0.2
RWQS	0.868
RWRS	0.955
RWRN	0.401
RWCS	0.756
RWCN	≤ 0.2
RWQP	≤ 0.2

Variant	one-hybrid fitness for binding parS DNA
RWDS	0.76
RWQH	≤ 0.2
RWDP	≤ 0.2
CKLV	≤ 0.2
MLGM	≤ 0.2
PIWC	≤ 0.2
MSNM	≤ 0.2
WLDE	≤ 0.2
RSVA	0.515
REVA	≤ 0.2
RPVA	≤ 0.2
RCVA	0.581
RGVA	≤ 0.2
SKAI	≤ 0.2
SIHL	≤ 0.2
MVSE	≤ 0.2
GMRV	≤ 0.2
ETNG	≤ 0.2
CGAE	≤ 0.2
RSKH	0.274
RCKS	0.836
RPKS	≤ 0.2
RCKD	≤ 0.2
RSKD	≤ 0.2

Variant	one-hybrid fitness for binding parS DNA
RSKS	0.883
AQTD	≤ 0.2
DWLL	≤ 0.2
YIPE	≤ 0.2
CIRT	≤ 0.2
PNRV	≤ 0.2
RGIC	0.422
RGLC	0.537
RGKH	≤ 0.2
RGLR	≤ 0.2
RGVC	0.445
RGKC	0.833
RGCF	≤ 0.2
RGCK	≤ 0.2
RGPC	0.217
RGCC	0.534
RGYC	0.527
RGLM	≤ 0.2
ESDG	≤ 0.2
QSSQ	≤ 0.2
TSPP	≤ 0.2
RRPY	0.315
GLPL	≤ 0.2
LLVN	≤ 0.2

Variant	one-hybrid fitness for binding parS DNA
YATP	≤ 0.2
THMC	≤ 0.2
ASRN	≤ 0.2
HKPA	≤ 0.2
RGAQ	≤ 0.2
RGNN	0.321
RGHC	0.59
RGEC	0.449
RGNC	0.716
RGFC	0.454
RGDC	0.467
RGHY	≤ 0.2
RGAC	0.584
RGHR	≤ 0.2
RGWC	0.504
RGRC	0.798
SREL	≤ 0.2
FTNN	≤ 0.2
MTRS	≤ 0.2
DMPV	≤ 0.2
RDMM	≤ 0.2
LDNS	≤ 0.2
QVVM	≤ 0.2
RGQK	≤ 0.2

Variant	one-hybrid fitness for binding parS DNA
RGSF	≤ 0.2
RGGM	≤ 0.2
RGSC	0.672
RGQC	0.649
RGGR	≤ 0.2
RGQF	≤ 0.2
RGGC	0.594
RGSK	≤ 0.2
AAYP	≤ 0.2
DGHR	≤ 0.2
WKKW	0.229
LCSR	≤ 0.2
YTPT	≤ 0.2
AYYS	≤ 0.2
SYRV	≤ 0.2
VSYR	≤ 0.2
NTNS	≤ 0.2
RWLA	0.384
RMLA	0.609
RTLA	0.595
DTLA	≤ 0.2
NMLA	≤ 0.2
RCLA	0.609
NTLA	≤ 0.2

Variant	one-hybrid fitness for binding parS DNA
RPLA	≤ 0.2
NALA	≤ 0.2
RALA	0.612
PNHR	≤ 0.2
LLEW	≤ 0.2
GIRG	≤ 0.2
DQFS	≤ 0.2
PYSY	≤ 0.2
GART	≤ 0.2
NSRV	≤ 0.2
IMIV	≤ 0.2
ICQC	≤ 0.2
NHLA	≤ 0.2
RELA	≤ 0.2
RFLA	0.533
SFLA	≤ 0.2
RDLA	≤ 0.2
DLLA	≤ 0.2
RSLA	0.591
RHLA	0.533
RLLA	0.605
DHLA	≤ 0.2
DFLA	≤ 0.2
RNLA	0.452

Variant	one-hybrid fitness for binding parS DNA
YYAL	≤ 0.2
HRNR	≤ 0.2
VLTI	≤ 0.2
QANF	≤ 0.2
MFMS	≤ 0.2
QQVT	≤ 0.2
TCGR	≤ 0.2
KIYR	≤ 0.2
FHCT	≤ 0.2
NRQF	≤ 0.2
THLI	≤ 0.2
RMEQ	≤ 0.2
QDTM	≤ 0.2
VKRS	≤ 0.2
HTGH	≤ 0.2
RADP	≤ 0.2
RANP	≤ 0.2
RANS	0.96
RADS	0.966
RADH	≤ 0.2
RANH	≤ 0.2
YHVS	≤ 0.2
SKAT	≤ 0.2
RCTR	≤ 0.2

Variant	one-hybrid fitness for binding parS DNA
DCPY	≤ 0.2
CRRI	≤ 0.2
RSQT	0.874
REQT	≤ 0.2
RPQT	≤ 0.2
RSQK	≤ 0.2
RCQT	0.936
RDQT	≤ 0.2
MKGT	≤ 0.2
PHAA	≤ 0.2
CNAG	≤ 0.2
SQES	≤ 0.2
CCPY	≤ 0.2
RKKP	≤ 0.2
RKVG	0.942
RKKG	0.802
RKVY	0.412
RKKD	≤ 0.2
RKVF	≤ 0.2

— a collection of fitness landscapes (doi:10.1016/j.celrep.2020.107928)
